“And” between values parts separate entries of the source, which are not always exact repeats. Equal entries are not always repeated. Records with an inconclusive call do not appear. The source made the active and inactive calls. Unless noted, calls follow the shape of the dose curve; as a rule, active = well fitted curve in the direction sought with a large enough effect; inconclusive = small, poorly fitted or top-dose-only effect, or another doubt; inactive = no such curve, though single readings can be large; an effect the other way counts as inactive or inconclusive.
What was measured:
[1] = Cell Viability - BJ (AID 421; calls by dose curve;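 also: potency is read from the fitted curve at half-maximal effect; cells exposed to compound for 40 hours at 37 °C before readout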); settings: BJ fibroblast viability, qHTS
Method in brief: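 Quantitative HTS: ATP depletion in BJ cells after 40 hr compound exposure in complete culture medium, detected with CellTiter-Glo; AC50 from standard Hill fits.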

[2] = Cell Viability - HepG2 (AID 433; calls by dose curve;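 also: potency is read from the fitted curve at half-maximal effect; potency for ATP loss meaning cytotoxicity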); settings: qHTS
Method in brief: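 HepG2 cells, 1500 per well, treated 40 hr at 37 °C in complete medium; viability from intracellular ATP by CellTiter-Glo luminescence. Normalized to DMSO and 100 uM tamoxifen; AC50 from Hill fit of qHTS concentration-response.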

[3] = Cell Viability - Renal Proximal Tubule (AID 545); settings: renal proximal tubule cells viability, primary cells of rat origin; activity change, negative = cytotoxicity: at 91.7 µM (top of the series); also: nearly all actives have a fitted effect of over 40% in size
Method in brief: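 Rat renal proximal tubule primary cells, 1000/well, exposed to compounds for 40 hr at 37 °C in complete medium; cellular ATP read by CellTiter-Glo luminescence. AC50 from concentration-response fitted with standard Hill equation.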

[4] = Cellular Toxicity (caspase-3) Jurkat (AID 655); settings: Jurkat caspase-3 activation, luminescence; caspase-3 activation: at 92.2 µM (top of the series), DMSO = 0%, tamoxifen = 100%;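 also: cells exposed to compound for 16 h at 37 °C before reading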
Method in brief: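 Jurkat cells (5000/well) in complete medium exposed 16 h at 37 C; caspase-3/7 activity read by Caspase-Glo luminescence after 20 min at room temperature. Normalized to DMSO and 100 uM tamoxifen; AC50 from Hill fits.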

[5] = MultiTox-Fluor Cytotoxicity Assay - LYMP1-001 - Dead Cells (AID 946); settings: LYMP1-001 lymphoblastoid cells, dead-cell protease fluorescence; series mostly up to 92.2 µM;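 also: 0% = DMSO and 100% = tetraoctylammonium bromide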
Method in brief: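 In this qHTS, 15 uM tetraoctylammonium bromide defined 100% and DMSO defined basal activity. Lymphoblastoid cells (LYMP1-001, 2500 per well) received compound for 16 hr at 37 C before a fluorogenic dead-cell substrate readout at 485/520 nm.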

[6] = Cell Viability - LYMP1-002 - Assay at 16 hr (AID 948); settings: LYMP1-002 lymphoblastoid cell viability; series mostly up to 92.2 µM;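 also: 0% = DMSO alone and full effect = 92 µM tetraoctylammonium bromide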
Method in brief: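 LYMP1-002 human lymphoblastoid cells, 2500/well, were treated with compounds for 16 hr at 37 C in complete medium. Viability was read as intracellular ATP by CellTiter-Glo luminescence, and AC50 was derived from a Hill fit to concentration-response data.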

[7] = MultiTox-Fluor Cytotoxicity Assay - LYMP1-002 - Live Cells (AID 955); settings: LYMP1-002 lymphoblastoid live-cell protease fluorescence viability; series mostly up to 46.1 µM;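 also: cells exposed to compound for 16 hours; % is scaled to controls: 0 for no effect and ±100 for the full control effect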
Method in brief: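 After 16 h compound exposure at 37 C, live LYMP1-002 lymphoblastoid cells (2500/well) were quantified by cleavage of cell-permeant GF-AFC substrate, read at 405/510 nm after 60 min. Concentration-response fitted with Hill equation for AC50.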

[8] = MultiTox-Fluor Cytotoxicity Assay - LYMP1-003 - Dead Cells (AID 961); settings: LYMP1-003 lymphoblastoid cells, dead-cell protease fluorescence; series mostly up to 92.2 µM;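 also: 0% = DMSO and 100% = tetraoctylammonium bromide; nearly all actives have a fitted effect of over 70% in size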
Method in brief: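 Acute toxicity is scored as increased dead-cell protease activity in human lymphoblastoid LYMP1-003 cells after 16 h compound exposure in complete culture medium. Activity is normalized to DMSO basal and 15 uM tetraoctylammonium bromide as full response.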

[9] = Cell Viability - LYMP2-004 (AID 966); settings: LYMP2-004 lymphoblastoid cell viability, qHTS; series mostly up to 92.2 µM;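 also: plate controls were DMSO only for no effect and tetraoctylammonium bromide control for full effect; nearly all actives have a fitted effect of over 65% in size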
Method in brief: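 AC50 values come from Hill modelling of concentration-dependent loss of intracellular ATP, measured by CellTiter-Glo luminescence. Human LYMP2-004 lymphoblastoid cells (2500/well) were exposed to compound for 24 h at 37 C.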

[10] = Cell Viability - LYMP2-011 (AID 969); settings: LYMP2-011 lymphoblastoid cells viability; series mostly up to 92.2 µM;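 also: 0% = DMSO only and full inhibition = 92 µM tetraoctylammonium bromide; nearly all actives have a fitted effect of over 60% in size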
Method in brief: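 Cytotoxicity qHTS with ATP content as read-out: lymphoblastoid cells (2500/well) exposed to compound for 24 h at 37 C, then luciferase luminescence measured. Concentration-response data fitted with the standard Hill equation to give AC50.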

[11] = Cell Viability - LYMP2-017 (AID 972); settings: LYMP2-017 lymphoblastoid cell viability; series mostly up to 92.2 µM; also: % is scaled to controls: 0 for no effect and ±100 for the full control effect; nearly all actives have a fitted effect of over 55% in size
Method in brief: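 CellTiter-Glo luminescence (cellular ATP, 30 min RT) measured cytotoxicity after 24 hr compound treatment at 37 C. Cells were a human lymphoblastoid line, LYMP2-017, plated at 2500/well and incubated 5 hr first; concentration-response fitted with Hill equation for AC50.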

[12] = Cell Viability - LYMP2-007 (AID 979); settings: LYMP2-007 lymphoblastoid cell viability; series mostly up to 92.2 µM;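 also: cells exposed to compound for 24 h before reading; 0% = DMSO only and the negative end = 92 µM tetraoctylammonium bromide; nearly all actives have a fitted effect of over 60% in size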
Method in brief: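 AC50 values come from Hill-equation fits of luminescent intracellular ATP (CellTiter-Glo, 30 min, room temperature) following 24 h compound exposure at 37 C. Cells: LYMP2-007 lymphoblastoid line, 2500 per well, in complete culture medium.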

[13] = Cell Viability - LYMP2-014 (AID 983); settings: LYMP2-014 lymphoblastoid cells, viability qHTS; series mostly up to 92.2 µM;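 also: plate controls were DMSO only for no effect and 92 µM tetraoctylammonium bromide for full effect; nearly all actives have a fitted effect of over 50% in size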
Method in brief: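 Intracellular ATP loss, read by luciferase luminescence, measures acute cytotoxicity after 24 h compound exposure of lymphoblastoid LYMP2-014 cells (2500/well, 37 C). Concentration-response data fitted to the Hill equation for AC50.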

[14] = Cell Viability - LYMP2-016 (AID 984); settings: LYMP2-016 lymphoblastoid cell viability, qHTS; series mostly up to 92.2 µM; also: % is scaled to controls: 0 for no effect and ±100 for the full control effect; nearly all actives have a fitted effect of over 55% in size
Method in brief: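 Human lymphoblastoid LYMP2-016 cells, 2500 per well, treated with compounds for 24 h at 37 C. Viability read as intracellular ATP by CellTiter-Glo luminescence after 30 min at room temperature; AC50 from Hill fits of concentration-response.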

[15] = Cell Viability - LYMP2-018 (AID 985); settings: LYMP2-018 lymphoblastoid cells, viability (qHTS); series mostly up to 92.2 µM;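 also: plate controls were DMSO only for no effect and tetraoctylammonium bromide at 92 µM for full effect; nearly all actives have a fitted effect of over 50% in size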
Method in brief: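 Viability read as CellTiter-Glo luminescence (cellular ATP) after 24 hr compound exposure at 37 C of 2500 LYMP2-018 lymphoblastoid cells/well, pre-plated 5 hr. Hill-equation modelling gave AC50.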

[16] = Cell Viability - LYMP2-020 (AID 986); settings: series mostly up to 92.2 µM;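 also: plate controls were DMSO only for no effect and tetraoctylammonium bromide at 92 µM for full effect; nearly all actives have a fitted effect of over 55% in size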
Method in brief: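 Cytotoxicity in qHTS format: luminescent ATP readout from CellTiter-Glo after 24 h compound exposure at 37 C in complete medium. LYMP2-020 lymphoblastoid cells were seeded at 2500/well; concentration-response data fitted to the Hill equation for AC50.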

[17] = Cell Viability - LYMP2-022 (AID 987); settings: LYMP2-022 lymphoblastoid cell viability; series mostly up to 92.2 µM;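 also: 0% = DMSO alone and full effect = tetraoctylammonium bromide at 92 µM; nearly all actives have a fitted effect of over 55% in size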
Method in brief: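 Cytotoxicity read as decreased cellular ATP (CellTiter-Glo luminescence, 30 min room temperature) after 24 hours compound exposure of 2500 lymphoblastoid LYMP2-022 cells/well at 37 C. Concentration-response data fitted with standard Hill equation for AC50.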

[18] = Cell Viability - LYMP1-002 - Assay at 24 hr (AID 993); settings: LYMP1-002 lymphoblastoid cells viability; series mostly up to 92.2 µM; also: % is scaled to controls: 0 for no effect and ±100 for the full control effect
Method in brief: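 qHTS cytotoxicity at 24 h: CellTiter-Glo ATP luminescence in lymphoblastoid line LYMP1-002 incubated with compound at 37 °C. Concentration-response modeled with the Hill equation for AC50; tetraoctylammonium bromide served as positive control.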

[19] = qHTS assay for environmental chemicals that activate the Aryl hydrocarbon Receptor (AhR) signaling pathway (AID 651777); settings: 1A2-DRE human hepatoma cells, luciferase, 24 h; activation: stronger effect = higher value; also: % of control where 0% means no effect; nearly all actives have a fitted effect of over 15% in size
Method in brief: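 Concentration–response screening used 1,200 1A2-DRE cells per well, 24 hr compound exposure (37 C, 5% CO2), and One-Glo luminescence as the AhR-driven CYP1A2 reporter signal.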

[20] = biological target: Nuclear receptor subfamily 1 group I member 2 (Rattus norvegicus) (UniProt Q9R1A7); test: qHTS assay for small molecule activators of the rat pregnane X receptor (rPXR) signaling pathway (AID 651751; call rule not given here; also: 0% is about no effect); settings: rPXR reporter cells, luciferase (One-Glo), 24 h
Sequence of Nuclear receptor subfamily 1 group I member 2 (Rattus norvegicus) (Q9R1A7 whole entry, looked up): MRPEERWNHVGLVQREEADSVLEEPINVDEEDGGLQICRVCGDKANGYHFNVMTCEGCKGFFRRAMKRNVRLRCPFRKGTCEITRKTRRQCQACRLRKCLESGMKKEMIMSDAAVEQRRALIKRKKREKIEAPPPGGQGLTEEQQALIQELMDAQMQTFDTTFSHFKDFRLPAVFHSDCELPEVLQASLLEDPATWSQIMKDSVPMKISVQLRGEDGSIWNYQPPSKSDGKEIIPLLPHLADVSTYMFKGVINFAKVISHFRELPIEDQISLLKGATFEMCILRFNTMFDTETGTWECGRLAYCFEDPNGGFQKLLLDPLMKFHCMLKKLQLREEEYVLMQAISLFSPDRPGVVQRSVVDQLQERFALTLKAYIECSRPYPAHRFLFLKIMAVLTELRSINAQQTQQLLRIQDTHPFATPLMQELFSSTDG

Brc1ccc(-c2ccccc2)cc1
inactive: Potency [1] > 92 µM | Potency [2] > 92 µM | Potency [3] | Potency [4] | Potency [5] | Potency [6] | outcome [7] | Potency [8] | Potency [9] | Potency [10] | Potency [11] | Potency [12] | Potency [13] | Potency [14] | Potency [15] | Potency [16] | Potency [17] | Potency [18] | activation [19] 11.7% | max response [20] 1.6%

OCC(CO)(CBr)CBr
inactive: Potency [1] > 92 µM | Potency [2] > 92 µM | Potency [3] | Potency [4] | Potency [5] | Potency [6] | outcome [7] | Potency [8] | Potency [9] | Potency [10] | Potency [11] | Potency [12] | Potency [13] | Potency [14] | Potency [15] | Potency [16] | Potency [17] | Potency [18] | activation [19] 0.992% and 2.31% | max response [20] 4.89% and 3.86%

CCOC(=O)C1OC1c1ccccc1 (stereo unspecified)
inactive: Potency [1] > 92 µM | Potency [2] > 92 µM | Potency [3] | Potency [4] | Potency [5] | Potency [6] | outcome [7] | Potency [8] | Potency [9] | Potency [10] | Potency [11] | Potency [12] | Potency [13] | Potency [14] | Potency [15] | Potency [16] | Potency [17] | Potency [18] | activation [19] -0.0092% | max response [20] 9.31%

COc1cc(-c2ccc(N=C=O)c(OC)c2)ccc1N=C=O
inactive: Potency [1] > 92 µM | Potency [2] > 92 µM | Potency [3] | Potency [4] | Potency [5] | Potency [6] | outcome [7] | Potency [8] | Potency [9] | Potency [10] | Potency [11] | Potency [12] | Potency [13] | Potency [14] | Potency [15] | Potency [16] | Potency [17] | Potency [18] | activation [19] 0.786% and 6.25%

CCCCC(CC)COCCCN (stereo unspecified)
inactive: Potency [1] > 92 µM | Potency [2] > 92 µM | Potency [3] | Potency [4] | Potency [5] | Potency [6] | outcome [7] | Potency [8] | Potency [9] | Potency [10] | Potency [11] | Potency [12] | Potency [13] | Potency [14] | Potency [16] | Potency [17] | Potency [18] | activation [19] -0.398% | max response [20] 1.77%

CC(=O)OCc1ccc2c(c1)OCO2
inactive: Potency [1] > 92 µM | Potency [2] > 92 µM | Potency [3] | Potency [4] | Potency [5] | Potency [6] | outcome [7] | Potency [8] | Potency [9] | Potency [10] | Potency [11] | Potency [12] | Potency [13] | Potency [14] | Potency [15] | Potency [16] | Potency [17] | Potency [18] | activation [19] 1.36% | max response [20] -6.58%

Cc1cc(=O)oc2cc(O)cc(O)c12
inactive: Potency [1] > 92 µM | Potency [2] > 92 µM | Potency [3] | Potency [4] | Potency [5] | Potency [6] | outcome [7] | Potency [8] | Potency [9] | Potency [10] | Potency [11] | Potency [12] | Potency [13] | Potency [14] | Potency [15] | Potency [16] | Potency [17] | Potency [18] | activation [19] 8.78% | max response [20] -2.67%

O=C(OCc1ccccc1)c1ccccc1O
inactive: Potency [1] > 92 µM | Potency [2] > 92 µM | Potency [3] | Potency [4] | Potency [5] | Potency [6] | outcome [7] | Potency [8] | Potency [9] | Potency [10] | Potency [11] | Potency [12] | Potency [13] | Potency [14] | Potency [15] | Potency [16] | Potency [17] | Potency [18] | activation [19] -0.76% and -0.296% | max response [20] -3.94% and -2.55%

CC(=O)OC(C(=O)c1ccccc1)c1ccccc1 (stereo unspecified)
inactive: Potency [1] > 92 µM | Potency [2] > 92 µM | Potency [3] | Potency [4] | Potency [5] | Potency [6] | outcome [7] | Potency [8] | Potency [9] | Potency [10] | Potency [11] | Potency [12] | Potency [13] | Potency [14] | Potency [15] | Potency [16] | Potency [17] | Potency [18] | activation [19] -0.426% | max response [20] 1.59%

c1ccc2ncccc2c1
inactive: Potency [1] > 92 µM | Potency [2] > 92 µM | Potency [3] | Potency [4] | Potency [5] | Potency [6] | outcome [7] | Potency [8] | Potency [9] | Potency [10] | Potency [11] | Potency [12] | Potency [13] | Potency [14] | Potency [15] | Potency [16] | Potency [17] | Potency [18] | activation [19] -0.0283% | max response [20] 5.68%

OC1CCCCC1
inactive: Potency [1] > 92 µM | Potency [2] > 92 µM | Potency [3] | Potency [4] | Potency [5] | Potency [6] | outcome [7] | Potency [8] | Potency [9] | Potency [10] | Potency [11] | Potency [12] | Potency [13] | Potency [14] | Potency [15] | Potency [16] | Potency [17] | Potency [18] | activation [19] -0.284% | max response [20] 1.53%

COc1ccc([N+](=O)[O-])cc1N
inactive: Potency [1] > 92 µM | Potency [2] > 92 µM | Potency [3] | Potency [4] | Potency [5] | Potency [6] | outcome [7] | Potency [8] | Potency [10] | Potency [11] | Potency [12] | Potency [13] | Potency [14] | Potency [15] | Potency [16] | Potency [17] | Potency [18] | activation [19] 1.04% and 4.76%
